Screening results from PubChem BioAssay.
GDH-TPI counter = GDH-TPI coupling enzyme inhibitors, primary screen, artefact control for M. tuberculosis FBA inhibitor project, biochemical, absorbance, full deck; GDH-TPI coupled enzyme counterscreen, NADH absorbance; inhibition, % at 4.8 µM; 360,000 tested, 1.2% active; AID 588335, 2011;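 further: 0% = DMSO wells and 100% = wells lacking the enzyme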
VHR inh abs = VHR1 phosphatase inhibitors, primary screen, biochemical, absorbance, uHTS. Dual specificity protein phosphatase 3 (Homo sapiens), P51452. recombinant VHR phosphatase, pNPP absorbance. inhibition, % at 13.3 µM. 290,000 tested, 0.52% active. AID 1654, 2009; in the data active means inhibition above about 50%
Target sequence (P51452 whole entry, looked up): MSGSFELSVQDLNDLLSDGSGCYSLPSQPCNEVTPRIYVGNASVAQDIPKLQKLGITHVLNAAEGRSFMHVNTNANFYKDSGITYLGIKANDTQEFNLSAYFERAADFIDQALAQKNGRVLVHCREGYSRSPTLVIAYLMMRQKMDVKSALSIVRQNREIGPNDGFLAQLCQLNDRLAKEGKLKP
RecA splice inh = Mtb RecA intein splicing inhibitors, primary screen, biochemical, fluorescence, HTS. 290,000 tested, 0.75% active. Protein RecA (Mycobacterium tuberculosis (strain ATCC 25618 / H37Rv)), P9WHJ3. cell-free RecA intein splicing. AID 2221, 2009. inhibition, % (test concentration not listed); in the data active means inhibition above about 30%;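 further: 0% = vehicle wells and 100% = reference inhibitor control wells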
3CLpro inhibitor = SARS-CoV 3CLpro protease inhibitors, primary screen, biochemical, quenched FRET. Replicase polyprotein 1ab (Severe acute respiratory syndrome coronavirus), P0C6X7. 290,000 tested, 0.14% active. recombinant SARS-CoV 3CLpro, quenched FRET peptide cleavage. inhibition, % at 6 µM; in the data active means inhibition above about 12%
CCHF vOTU inh = CCHFV vOTU protease inhibitors, primary screen, biochemical, Pep-AMC substrate, fluorescence | 370,000 tested, 0.55% active | Crimean-Congo hemorrhagic fever virus L polyprotein viral ovarian tumor (vOTU) protease … | AID 651958, 2012 | inhibition, % at 11.5 µM; further: 0% = vehicle wells with enzyme and 100% = no enzyme wells
Mtb FBA inh = Mtb FBA enzyme inhibitors, primary screen, biochemical, fluorescence, strain H37Rv; Fructose-bisphosphate aldolase (Mycobacterium tuberculosis (strain ATCC 25618 / H37Rv)), …; inhibition, % at 1 µM; purified M. tuberculosis FBA, fluorescence read-out; 360,000 tested, 2.3% active; in the data active means inhibition above about 27%;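 further: 0% = vehicle and 100% = reference inhibitor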
Target sequence (P9WQA3 whole entry, looked up): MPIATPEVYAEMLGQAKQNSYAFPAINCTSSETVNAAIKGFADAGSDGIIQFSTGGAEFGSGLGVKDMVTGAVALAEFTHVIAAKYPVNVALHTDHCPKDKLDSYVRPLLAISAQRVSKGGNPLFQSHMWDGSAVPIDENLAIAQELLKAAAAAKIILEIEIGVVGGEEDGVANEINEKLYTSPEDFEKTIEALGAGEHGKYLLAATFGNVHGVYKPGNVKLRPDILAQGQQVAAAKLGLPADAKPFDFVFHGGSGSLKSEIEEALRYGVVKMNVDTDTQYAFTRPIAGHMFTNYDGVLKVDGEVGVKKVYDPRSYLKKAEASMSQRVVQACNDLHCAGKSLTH
* = called active by the depositor. A selection: hits, their analogues and other compounds. The true share with any hit is near 4.7%. Unless noted, no stated cut-off is given here; in the data, active means inhibition above about 30%; inactive means the rest.

Screening CCN(CC)CCCNc1oc(-c2ccc(OC)c(OC)c2)nc1C#N returned GDH-TPI counter 16.7, VHR inh abs 15.9, RecA splice inh -0.3, 3CLpro inhibitor 2.7, CCHF vOTU inh -27.5 and Mtb FBA inh 163.7*.
Screening Cc1ccc(C(=O)N/N=C/c2ccc3c(c2)OCO3)o1 returned GDH-TPI counter 40.5*, VHR inh abs -7.8, RecA splice inh -2.4, 3CLpro inhibitor 2.5, CCHF vOTU inh -0.5 and Mtb FBA inh 1.2.
Screening CN1CCc2nc(SCC(=O)Nc3ccc(F)cc3)c(C#N)cc2C1 returned VHR inh abs 15.5, RecA splice inh 32.8* and 3CLpro inhibitor -7.5.
Screening CCCCn1c(=O)cc(C)n(-c2ccccc2)c1=O returned GDH-TPI counter -3.7, RecA splice inh -2.5, CCHF vOTU inh -0.8 and Mtb FBA inh 0.3.
O=C(NNC(=S)Nc1cccc2ccccc12)c1cccc(Br)c1 was read as GDH-TPI counter 35.0*, VHR inh abs 37.1, RecA splice inh 12.1, 3CLpro inhibitor 5.7, CCHF vOTU inh 14.1 and Mtb FBA inh 8.8.
Screening CCC(CC)C(=O)N1N=C(c2ccc(NS(C)(=O)=O)cc2)CC1c1ccccc1 (stereo unspecified) returned GDH-TPI counter 22.8, VHR inh abs 17.5, RecA splice inh -0.1, 3CLpro inhibitor 0.3, CCHF vOTU inh -88.8 and Mtb FBA inh active.
Screening CCOC(=O)N1CCc2c(sc3c2C(=O)NC(c2ccccc2)N3)C1 (stereo unspecified) returned GDH-TPI counter 12.3, VHR inh abs 1.5, RecA splice inh -2.8, 3CLpro inhibitor -3.5 and Mtb FBA inh 58.4*.
`COc1ccc(NC(=O)N(C)[C@H]2C[C@H]3c4[nH]c5ccccc5c4CCN3C(=O)[C@H]2[C@H](C)O)cc1` gave GDH-TPI counter 9.0, CCHF vOTU inh -138.4 and Mtb FBA inh 25.9.
`Cc1cccc(Oc2ccc3c(c2)cc(C(=O)O)n3C)c1` gave GDH-TPI counter 6.5, VHR inh abs 13.4, RecA splice inh 0.6, 3CLpro inhibitor 3.9, CCHF vOTU inh 0.5 and Mtb FBA inh 16.3.
`Cc1ccc(C2=N/C(=C\N3CCCCC3)C(=O)O2)cc1` gave GDH-TPI counter 62.1*, VHR inh abs -9.8, RecA splice inh -5.1, 3CLpro inhibitor 0.0, CCHF vOTU inh 15.8 and Mtb FBA inh -1.9.
Screening O=C(N/N=C/c1cccs1)c1cccc(NC(=O)c2ccccc2Cl)c1 returned GDH-TPI counter 17.6, VHR inh abs 2.9, RecA splice inh 1.9, 3CLpro inhibitor 0.5, CCHF vOTU inh 1.3 and Mtb FBA inh -0.3.
For Cc1cn([C@H]2C[C@H](O)[C@@H](/C=C/C(=O)NCCN3CCCCC3)O2)c(=O)[nH]c1=O the results were CCHF vOTU inh -1.5 and Mtb FBA inh -0.4.
`CC(=O)NCCNC(=O)c1ccc(CSc2nc3ccccc3s2)cc1` gave GDH-TPI counter 5.8, VHR inh abs 59.7*, RecA splice inh 0.8, 3CLpro inhibitor -1.0, CCHF vOTU inh 15.4 and Mtb FBA inh 11.8.
`O=C1NN=C2CCCCCCCCCCC12` (stereo unspecified) gave GDH-TPI counter 9.7, CCHF vOTU inh 10.6 and Mtb FBA inh 3.0.
For CCOc1ccc(-n2c(SCC(N)=O)nc3sc4c(c3c2=O)CCN(C)C4)cc1 the results were GDH-TPI counter 32.0*, VHR inh abs 9.6, RecA splice inh 1.7, 3CLpro inhibitor 2.0, CCHF vOTU inh 9.2 and Mtb FBA inh 3.6.
`CCN(CC)C(=O)COc1ccc2oc(-c3ccco3)cc(=O)c2c1` gave GDH-TPI counter 24.8, VHR inh abs 21.9, RecA splice inh 0.8, 3CLpro inhibitor -0.6, CCHF vOTU inh -138.8 and Mtb FBA inh 134.3*.
O=C(COC(=O)c1ccc2c(c1[N+](=O)[O-])C(=O)c1ccccc1C2=O)NC1CC1 was read as GDH-TPI counter -2.9, VHR inh abs 7.6, RecA splice inh 70.6*, 3CLpro inhibitor 2.1, CCHF vOTU inh 11.3 and Mtb FBA inh -1.2.
Screening CCOC(=O)CSc1nc2sc3c(c2c(=O)n1C1CCCCC1)CCN(C)C3 returned GDH-TPI counter 39.2*, VHR inh abs 4.2, RecA splice inh 34.4*, 3CLpro inhibitor -3.1, CCHF vOTU inh -42.7 and Mtb FBA inh 20.5.
`COc1ccc2c(c1)c1ncn(CCN3CCNCC3)c(=O)c1n2C` gave GDH-TPI counter 1.3, VHR inh abs 41.5, RecA splice inh -4.4, 3CLpro inhibitor 3.3, CCHF vOTU inh -99.2 and Mtb FBA inh 129.5*.
Cc1cc(=O)oc2cc(OCCSCCN3CCCCC3)ccc12 was read as GDH-TPI counter 36.0*, VHR inh abs 31.3, RecA splice inh -0.2, 3CLpro inhibitor 0.8, CCHF vOTU inh -17.1 and Mtb FBA inh 26.3.
COCCn1c(O)c(/C=N/NC(=O)CSC(=S)N2CCCC2)c(=O)[nH]c1=S was read as GDH-TPI counter 31.6*, CCHF vOTU inh 12.8 and Mtb FBA inh -3.2.
COCc1ccc(-c2ccc3c(c2)c(C#Cc2ccsc2)c(-c2cc(OC)cc(OC)c2)n3C)cc1 was read as GDH-TPI counter 33.5*, CCHF vOTU inh 1.3 and Mtb FBA inh 2.8.
O=C1COc2ccccc2C(c2nnnn2-c2ccc3ccccc3c2)N1C1CC1 (stereo unspecified) was read as CCHF vOTU inh -0.3.
CN(C)c1c2ccccc2nc2c(F)c(F)c(F)c(F)c12 was read as GDH-TPI counter 0.9, VHR inh abs 20.6, RecA splice inh -166.7, 3CLpro inhibitor -0.8 and Mtb FBA inh 117.0*.
For CCOC(=O)c1c(NC(=O)Cn2nnc3ccccc32)sc2c1CCC(C)C2 (stereo unspecified) the results were GDH-TPI counter 3.6, VHR inh abs 25.2, RecA splice inh 8.9, 3CLpro inhibitor 0.6, CCHF vOTU inh 8.2 and Mtb FBA inh -0.6.
Screening COc1ccc2cc(CN(CC3CCCO3)S(=O)(=O)c3ccccc3Cl)c(=O)[nH]c2c1 (stereo unspecified) returned GDH-TPI counter 31.9*, VHR inh abs 16.1, RecA splice inh 1.6, 3CLpro inhibitor -2.7, CCHF vOTU inh -2.7 and Mtb FBA inh 6.2.
Screening CC(=O)Nc1cccc(NC(C)=C(C#N)C#N)c1 returned GDH-TPI counter -3.0, VHR inh abs -1.0, RecA splice inh -1.6, 3CLpro inhibitor 3.3, CCHF vOTU inh 5.9 and Mtb FBA inh -3.3.
For Cn1c(=O)oc2cc(S(=O)(=O)N3CCN(C(=O)C4CCCO4)CC3)ccc21 (stereo unspecified) the results were CCHF vOTU inh -3.2.
